Measured values reported in PubChem BioAssay AID1347414 (National Center for Advancing Translational Sciences (NCATS), 2020).
Results filed as inconclusive are left out. The source made the active and inactive calls. Calls follow the shape of the dose curve; as a rule, active = well fitted inhibition curve with a large enough effect; inconclusive = small, poorly fitted or top-dose-only effect; inactive = no such curve, though single readings can be large or run the other way.

Assay: qHTS to identify inhibitors of the type 1 interferon - major histocompatibility complex class I in skeletal muscle: Secondary screen by immunofluorescence; also: nearly all actives have a fitted effect of over 70% in size
Conditions: C25cl48 myoblasts, IFN-b induced HLA-ABC immunofluorescence, 24 h; series mostly up to 49.8 µM
In short: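 HLA-ABC immunofluorescence, with nuclear and cell-body stains, was quantified by laser scanning cytometry. Read-out followed 24 h of IFN-beta (4.0 ng/ml) stimulation of C25cl48 human myoblasts with compounds titrated 1:3 over 11 points from 50 uM, with ruxolitinib as inhibitor control.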
Potency is read from the fitted curve at half-maximal effect.

Structure (SMILES) | Potency
COC1CC(C(=O)c2ccc3c(N)ncc(-c4ccc(-c5cnn(C)c5)cc4)c3n2)C1 (stereo unspecified) | inactive
CC(C)[C@H](C(=O)Nc1ccc(C(=O)NO)cc1)c1ccccc1 | 458 nM (active)
COc1ccc(CNc2nc(N(CCO)CCO)nc3c2ncn3C(C)C)cc1 | 8140 nM (active)
Cc1[nH]nc2ccc(-c3cncc(OC[C@@H](N)Cc4ccccc4)c3)cc12 | 726 nM (active)
CC(=O)[C@]1(O)Cc2c(O)c3c(c(O)c2[C@@H](O[C@H]2C[C@H](N)[C@H](O)[C@H](C)O2)C1)C(=O)c1ccccc1C3=O | 230 nM (active)
CCNC(=O)c1noc(-c2cc(C(C)C)c(O)cc2O)c1-c1ccc(CN2CCOCC2)cc1 | inactive
CN1CCC(c2c(O)cc(O)c3c(=O)cc(-c4ccccc4Cl)oc23)C1CO (stereo unspecified) | 408 nM (active)
CNC(=O)c1nn(C)c2c1C(C)(C)Cc1cnc(Nc3ccc(N4CCN(C)CC4)cc3)nc1-2 | 5760 nM (active)
O=C(Nc1cn[nH]c1-c1nc2ccc(CN3CCOCC3)cc2[nH]1)NC1CC1 | 2890 nM (active)
COc1cccc2c1C(=O)c1c(O)c3c(c(O)c1C2=O)C[C@@](O)(C(=O)CO)C[C@@H]3O[C@H]1C[C@H](N)[C@H](OC2CCCCO2)[C@H](C)O1 (stereo partly specified) | 5140 nM (active)
C=C1C(=O)O[C@@H]2[C@H]3O[C@]3(C)CC/C=C(\C)CC[C@@H]12 | 7260 nM (active)
CC(C)(C)c1cnc(CSc2cnc(NC(=O)C3CCNCC3)s2)o1 | 289 nM (active)
COC(=O)c1nc(Cl)c(Cl)nc1N | 5760 nM (active)
CCc1c2c(nc3ccc(O)cc13)-c1cc3c(c(=O)n1C2)COC(=O)[C@]3(O)CC | 2570 nM (active)
CN1CCN(c2cccc(Nc3nc4c(-c5ccc(S(C)(=O)=O)cc5)cccn4n3)c2)CC1 | 1820 nM (active)
O=C(/C=C\n1cnc(-c2cc(C(F)(F)F)cc(C(F)(F)F)c2)n1)NNc1cnccn1 | 324 nM (active)
CCN1CCN(Cc2ccc(NC(=O)Nc3ccc(Oc4cc(NC)ncn4)cc3)cc2C(F)(F)F)CC1 | 1620 nM (active)
COc1cc2c(cc1-c1c(C)noc1C)ncc1[nH]c(=O)n([C@H](C)c3ccccn3)c12 | 4080 nM (active)

Structure (SMILES) | Potency
COc1ncc(Nc2ncc(C(C)N3CCN(S(C)(=O)=O)CC3)cc2-c2nc(C)nc(N)n2)cc1F (stereo unspecified) | inactive
CC(C)c1cnn2c(NCc3ccccc3)cc(N[C@@H](CO)[C@H](O)CO)nc12 | 914 nM (active)
CCCCC(=O)OCC(=O)[C@H]1[C@H](C)C[C@H]2[C@@H]3C[C@H](F)C4=CC(=O)C=C[C@]4(C)[C@@]3(F)[C@@H](O)C[C@@]21C | inactive
CCOc1cc2ncc(C#N)c(Nc3ccc(F)c(Cl)c3)c2cc1NC(=O)/C=C/CN(C)C | 4580 nM (active)
CCCCC(=O)O[C@]1(C(=O)CO)[C@@H](C)C[C@H]2[C@@H]3CCC4=CC(=O)C=C[C@]4(C)[C@@]3(F)[C@@H](O)C[C@@]21C | inactive
CC[C@H]1CN2CCc3cc(OC)c(OC)cc3[C@@H]2C[C@@H]1C[C@H]1NCCc2cc(OC)c(OC)cc21 | 129 nM (active)
N#CCC1(n2cc(-c3ncnc4[nH]ccc34)cn2)CN(C2CCN(C(=O)c3ccnc(C(F)(F)F)c3F)CC2)C1 | 1290 nM (active)
Cc1ccc2nc(NCCN)c3ncc(C)n3c2c1 | 4080 nM (active)
Cc1ncc(-c2ccnc(Nc3ccc(S(C)(=O)=O)cc3)n2)n1C(C)C | 914 nM (active)
Cc1ccc(NC(=O)NCc2ccc3c(c2)CN(C2CCC(=O)NC2=O)C3=O)cc1Cl (stereo unspecified) | 8.1 nM (active)
CCOC(=O)C1=C(C)NC2=C(C(=O)CC(C)(C)C2)C1c1ccc(-c2ccccc2)cc1 (stereo unspecified) | inactive
CC(C)c1c(-c2ccccc2)nc2c(C#N)c[nH]n2c1=O | inactive
Cc1ccc(C(=O)Nc2ccc(CN3CCN(C)CC3)c(C(F)(F)F)c2)cc1C#Cc1cnc2[nH]ncc2c1 | 726 nM (active)
CC[C@@]1(O)C(=O)OCc2c1cc1n(c2=O)Cc2c-1nc1cc(F)c(C)c3c1c2[C@@H](N)CC3 | 1290 nM (active)
Nc1nc(Nc2ccc(S(N)(=O)=O)cc2)nn1C(=O)c1c(F)cccc1F | 2050 nM (active)
Cn1cc(CNCC2CCN(c3ncc(C(=O)NO)cn3)CC2)c2ccccc21 | 9.1 nM (active)
O=c1[nH]c2cc(Cl)ccc2c(O)c1-c1ccc(Oc2ccccc2)cc1 | inactive
COc1cccc2nc(-c3cccs3)nc(NN3C(=O)C=C(C)C3=O)c12 | 1820 nM (active)
